# Test results from PubChem BioAssay AID624351 (Southern Research Specialized Biocontainment Screening …, 2012).
# The whole screen tested about 2,400 compounds, of which about 1,400 (58%) were called active. The set was probably picked from earlier hits. The list shows a part of the results. A number with no mark means an inactive call.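 The calls were made as follows: active = inhibition of 30% or more at any tested dose; inconclusive = primary hits over the limit that were never retested; inactive = the rest.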
# Assay: coupled detection enzyme interference, dose response, artefact control for MgcRacGAP inhibitor project, biochemical, coupled enzyme counter-screen (AID 624351);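 also: signal is the ADP detection kit reading of free GDP without any GAP enzyme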;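 as to inhibition: 0% = median positive control wells and 100% = median negative control wells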
# Settings: ADP Hunter coupled enzyme counter-screen, fluorescence, no MgcRacGAP; series mostly up to 80 µM; inhibition: at the top concentration
SMILES,IC50,inhibition
Cc1ccc(-n2sc3cc(F)ccc3c2=O)c(C)c1,,13.5%
O=C(Cn1sc2ccccc2c1=O)Nc1ccccc1,,-1.87%
Cc1cccc(CN2CCN(C(C)C(=O)NC(C)c3ccccc3)CC2)c1 (stereo not given),,27.7%
Nc1[nH]c2cc([N+](=O)[O-])ccc2c1-c1ccccn1,75.4 µM (active),
Nc1ccc2c(c1)Cc1cc(N)c(Br)cc1-2,7.05 µM (active),
COc1ccc2cc(OCC(=O)NNC(=O)Nc3ccc(F)cc3)ccc2c1,65.5 µM (active),
Cc1cccc(-n2c(=O)c3ccccc3n3c(=S)[nH]nc23)c1C,34 µM (active),
Cc1ccc(NC(=O)CN2CCC(Cc3ccccc3)CC2)cc1S(=O)(=O)N(C)C,,7.91%
O=C(c1ccccc1)c1ccc(C(=O)N2CCN(c3ccc(O)cc3)CC2)cc1,39 µM (active),
CCOC(=O)c1c(N)sc2c(O)c(Br)ccc12,58.1 µM (active),
CC1(C)CC[C@]2(C(=O)n3ccnc3)CC[C@]3(C)[C@H](C(=O)C=C4[C@@]5(C)C=C(C#N)C(=O)C(C)(C)[C@@H]5CC[C@]43C)[C@@H]2C1,,10.8%
Cc1ccc(S(=O)(=O)Nc2nsc(N)n2)cc1,,4.63%
O=C(c1ccc(F)cc1)N1CCN(C2CCCCC2)CC1,,19.5%
C/C(=N/Nc1ccc(C(=O)O)cc1)c1ccc2c(c1)Nc1ccccc1S2,51.3 µM (active),
CN(C)/C=C1\NC(=S)N(c2ccccc2)C1=O,71.9 µM (active),
CCOc1cc(/C=N/Nc2ncnc(Cl)c2N)ccc1O,30.7 µM (active),
CCCCNCC#CCOc1cc(C)ccc1C(C)C,,13.2%
CCN=C1S/C(=C\c2ccc(O)c(OCC)c2)C(=O)N1CC,39 µM (active),
Cc1cc(O)ccc1NC(=O)c1ccccc1,71 µM (active),
CCc1c(C)nc(N2CCN(c3ccc(OC)cc3)CC2)[nH]c1=O,,24.9%
CC(C)(c1ccccc1)c1ccc(OCC(O)CNC2CCN(Cc3ccccc3)CC2)cc1 (stereo not given),,27.9%
CC(C)Nc1ccc(Nc2ccnc3cc4ccccc4cc23)cc1,22.4 µM (active),

SMILES,IC50,inhibition
COc1ccc(N2C(S)=C(C#N)C(=O)NC2c2ccco2)cc1 (stereo not given),,6.86%
Oc1ccc(/C=N/NC2=NCCCCC2)c(O)c1,67.6 µM (active),
CC(C(=O)NC(=O)NC1CCCCC1)N1CCN(c2ccc(O)cc2)CC1 (stereo not given),69.7 µM (active),
C=C1CC(C(=O)N/N=C/c2ccc(O)cc2)C1,45.9 µM (active),
Cc1c(-c2ccccc2)sc(N)c1C(=O)N1CCOCC1,41.6 µM (active),
COCCNC(=O)Cn1cc(/C=N/NC(=O)c2ccc(Oc3ccc(O)cc3)cc2)c2ccccc21,44.8 µM (active),
CCN(CC)c1ccc(/C=N/O)cc1,21.6 µM (active),
Cc1nc(C)c(CC(=O)N/N=C/c2ccc(O)cc2)c(=O)[nH]1,75.8 µM (active),
COc1ccc(CN2CCN(Cc3ccco3)CC2)cc1OC,,25.7%
S=c1[nH]nc(Nc2ccccc2Cl)s1,51.9 µM (active),
CCN(CC)CCn1c2ccccc2c(=O)c2c(O)ccc(O)c21,,-1.29%
Cc1ccc(Nc2ccc(N)cc2S(=O)(=O)O)cc1,40.2 µM (active),
N#CC1=C(S)N(c2ccccc2)C(c2cccs2)NC1=O (stereo not given),,4.12%
O=c1c2ccccc2n2c(=S)[nH]nc2n1-c1ccccc1,20.6 µM (active),
COc1ccc(N2CCC(CNC(=S)Nc3cc(C)cc(C)c3)C2)cc1 (stereo not given),,28%
COc1cc(/C=C2\SC(N)=NC2=O)ccc1O,16.4 µM (active),
Nc1ccccc1Sc1ccc(C(=O)c2ccccc2C(=O)O)cc1[N+](=O)[O-],,4.22%
Oc1ccc(/C=N/N=C/c2ccc(O)cc2)cc1,84 µM (active),
COc1nc(Nc2ccc(O)cc2)nc(OC(C(F)(F)F)C(F)(F)F)n1,39 µM (active),
O=C1CSC(=Nc2ccc(O)cc2)N1,42 µM (active),
Cc1cc(C)c(S(=O)(=O)Nc2ccc(O)cc2)c(C)c1,68.4 µM (active),
CC(=O)Nc1ccc(Nc2ccccc2)cc1,75.5 µM (active),

SMILES,IC50,inhibition
CS(=O)(=O)N1CCN(C2C3CC4CC(C3)CC2C4)CC1 (stereo not given),,19.5%
FC(F)(F)c1cccc(N2CCC(N=CN3CCCCCC3)=N2)c1,50 µM (active),
CCN(CC)c1ccc(C(=C2C=CC(=[N+](CC)CC)C=C2)c2ccccc2)cc1,,4.2%
Cc1ccn2c(Nc3ccc4c(c3)OCO4)c(-c3ccc(O)cc3)nc2c1,32.4 µM (active),
CCN1/C(=C/c2ccc3cc(C)ccc3[n+]2CC)Sc2ccccc21,,9.82%
O=C1C=C(Nc2ccc(O)cc2)C(=O)c2ccccc21,24.7 µM (active),
Cc1ccc(N2CC(C(=O)Nc3ccc(N(C)C)cc3)CC2=O)cc1C (stereo not given),62.4 µM (active),
COc1ccc(S(=O)(=O)N2CCC(N3CCN(Cc4ccccc4)CC3)CC2)cc1,,24.6%
CCN1CCN(CCCOc2ccccc2-c2ccccc2)CC1,,21.3%
COc1ccc(-n2cccc2/C=C/[N+](=O)[O-])cc1,,-5.41%
CCOc1ccc(CN2CCN(S(=O)(=O)c3ccc(NC(C)=O)cc3)CC2)cc1,,10.9%
COc1ccc(N2CCN(C(=O)c3ccc(CS(=O)c4cccc(Cl)c4)o3)CC2)cc1 (stereo not given),,29%
CC1C(=O)NN=C1C(=O)N/N=C\c1ccc(O)cc1O (stereo not given),37.7 µM (active),
Cc1ccc(CNc2ccc(N3CCOCC3)cc2)s1,11.7 µM (active),
COc1cc(/C=C/C(=O)OCC(=O)Nc2cccc(F)c2)ccc1O,41 µM (active),
CCOc1ccccc1NC(=O)C(NCC1(N2CCCCC2)CCCCC1)c1ccccc1 (stereo not given),,17%
Oc1ccc(/C=N/NC(=S)NCCN2CCOCC2)c(O)c1,20.9 µM (active),
O=c1oc(-c2ccc(O)c(O)c2)cc2cc(O)cc(O)c12,23 µM (active),
COc1ccc(CN2CCCC(C(=O)N3CCCC3)C2)cc1 (stereo not given),,7.37%
CCN1CCCC1CNCC(=O)Nc1ccc(OC(F)(F)F)cc1 (stereo not given),,16.9%
COc1ccc(-n2cnc(=S)[nH]c2=S)cc1,,1.48%
Oc1cccc(Nc2ccccc2)c1,59.1 µM (active),

SMILES,IC50,inhibition
COc1ccc(CN(C)CCc2ccccn2)c(OC)c1OC,,18.1%
CC(=C/c1ccccc1)/C=N/n1c(-c2ccco2)n[nH]c1=S,66.7 µM (active),
COc1cc(/C=C/C(=O)OCC(=O)Nc2cc(S(=O)(=O)N3CCCCC3)ccc2C)ccc1O,60.2 µM (active),
CCN1C(=O)/C(=C2/C=Cc3cc(C)ccc3N2CC)N(C)C1=S,50.7 µM (active),
COC(=O)C1C(O)=C(C=Nc2ccc(N)cc2)C(=O)CC1(C)C (stereo not given),57.5 µM (active),
Nc1ccc2nc(N)sc2c1,11 µM (active),
COc1ccc(N2CCN(C(=O)CCCn3c(=O)c4cccn4c4cccnc43)CC2)cc1,,23.6%
COCc1cc(C)nc(OCC(=O)N/N=C/c2ccc(O)cc2)c1C#N,79.7 µM (active),
COc1ccc2oc(=O)c(C(=O)Oc3ccc(NC(C)=O)cc3)cc2c1,,24.9%
O=C(Cn1c(C(=O)NCC2CCCO2)cc2sccc21)c1ccccc1 (stereo not given),81.6 µM (active),
Oc1ccc(/C=N/Nc2ccc(C(F)(F)F)cn2)cc1,29.7 µM (active),
COc1ccc(Br)cc1CN1CCN(Cc2c[nH]c3ccccc23)CC1,,23.5%
O=C(/C(=C/c1ccccc1)n1cncn1)c1ccc(Cl)cc1Cl,,-3.68%
COC1=C(Nc2ccc(O)cc2)C(=O)c2ccccc2C1=O,30.7 µM (active),
COc1cc(/C=N/NC(=O)c2cc3ccccc3[nH]2)ccc1O,20.8 µM (active),
CCn1nc(C)c(Br)c1C(=O)Sc1ccccc1Cl,,0.17%
COc1cc(/C=N/NC(=O)CCc2ccccc2)ccc1O,29.9 µM (active),
C/C=C/c1ccc(OCCCCN(C)Cc2ccccc2)c(OC)c1,,-10.9%
COc1ccc(N2CCN(C(c3cccs3)C(C)NC(=O)c3ccco3)CC2)cc1 (stereo not given),,28%
COc1ccccc1CN1CCN(C(=O)c2ccncc2)CC1,,18.7%
CCOC(=O)c1sc2nc(CSc3ccccc3)nc(N3CCCN(C)CC3)c2c1C,,13.6%
Nc1ccccc1Nc1cccc(C(F)(F)F)c1,78.3 µM (active),

SMILES,IC50,inhibition
CC1CN(CCCCN2C(=O)c3ccccc3C2=O)CC(C)O1 (stereo not given),,16.3%
O=C(CN1CCN(c2ncccn2)CC1)N1CCCC1,,10.6%
CCc1nc(Nc2ccc(O)cc2)c2oc3ccccc3c2n1,19.4 µM (active),
COc1cc(C=NNC(=O)c2ccccc2-n2cccc2)ccc1O,36.4 µM (active),
COc1cc(/C=N/NC(=O)C2=NNC(=O)C2C)ccc1O (stereo not given),74.7 µM (active),
N#CC1=C(S)N(c2ccc(F)cc2)C(c2ccco2)NC1=O (stereo not given),,-0.4%
Cc1csc(=O)n1CC(=O)OC(C)C(=O)Nc1ccc(N(C)C)cc1 (stereo not given),56.8 µM (active),
COc1cc(Sc2ccc(C)cc2)c(OC)cc1N,22.5 µM (active),
Cn1c(=O)[nH]c(=O)c2c1[nH]c(=S)n2CCCc1ccccc1,15.2 µM (active),
CC[n+]1ccc(/C=C/c2ccc(N(C)C)cc2)c2ccccc21,47 µM (active),
CSc1ccccc1NC(=O)CNCCCN1CCOCC1,,22.1%
COc1cc(/C=C2\C(=O)N(c3cccc(C(=O)O)c3)N=C2C)ccc1OCc1ccccc1,,3.07%
CC(=O)N1CCN(c2ccc(NCc3ccc(F)cc3)cc2)CC1,10.9 µM (active),
CCOc1cc(CNc2ccc(N3CCCCC3)cc2)cc(Br)c1OCC(=O)NC(C)(C)C,20.4 µM (active),
N=C(N)c1ccc(N=Nc2c(O)ccc3c2[nH]c2ccccc23)cc1,18 µM (active),
Cc1ccc(NC(=O)CN(C)C2CCCCC2)cc1Cl,,12.6%
Cc1ccc(S(=O)(=O)Oc2ccc(/C=C3/C(=N)N4C(=NC3=O)SN=C4S(C)(=O)=O)cc2)cc1,,4.36%
COc1cc(/C=N/Nc2ncc(C(F)(F)F)cc2Cl)cc(OC)c1O,,28.1%
c1ccc(Nc2cc(Nc3ccccc3)[nH]n2)cc1,57.9 µM (active),
COc1cc(/C=C/C(=O)OCC(=O)NC2CCS(=O)(=O)C2)ccc1O (stereo not given),43.2 µM (active),
CCN(c1ccccc1)S(=O)(=O)c1ccc(N2CCN(c3ccc(O)cc3)CC2)nc1,53.5 µM (active),
COc1ccc(/C=N/Nc2cc(C)nc3ccc(OC)cc23)c(OC)c1,,8.35%
